From PubChem BioAssay (Tox21) come the findings set out here.

Each structure is given as a SMILES string. Records with an inconclusive call do not appear. The source made the active and inactive calls. Unless noted, calls follow the shape of the dose curve; as a rule, active = well fitted curve in the direction sought with a large enough effect in the repeat runs; inconclusive = weak or mixed curves; inactive = no such curve, though single readings can be large; an effect the other way counts as inactive or inconclusive.

A short description of the first assay: qHTS assay to identify small molecule antagonists of the TGF-beta/Smad signaling pathway - cell viability counter screen (AID 1346824). Also: nearly all actives have a fitted effect of over 50% in size. As to conditions: SBE-bla HEK293T viability, CellTiter-Glo luminescence; series mostly up to 76.8 µM. An outline of the steps:
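SBE-bla HEK 293T cells, incubated overnight, then compound plus 0.25 ng/mL TGF-beta1 (stock added) for 5 hr at 37 C. Viability was read in the same wells by CellTiter-Glo luminescence after 30 min at room temperature.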
(In qHTS, concentration-response curves come from the screen itself.)
As for `OC[C@@H](O)[C@H](O)[C@@H](O)[C@@H](O)CO`, the outcome was inactive.
As to `CCCCCCCC/C=C\CCCCCCCC(=O)OC[C@@H](O)[C@H]1OC[C@H](O)[C@H]1O`, the outcome was inactive.
Same read-out and setting: the result for `Nc1nc(=O)n([C@@H]2O[C@H](CO)[C@@H](O)[C@@H]2F)cc1I` reads “inactive”; that for `CC(C)CCC(=O)CCC(C)C`, “inactive”.
Consider `CCOC(=O)C(=O)c1csc(NC=O)n1`, for which the outcome was inactive.
Still for that read-out and setting: with `CC(C)C(=O)c1ccccc1` the entry was “inactive”; with `FC(F)(F)/C(=N\OCC1OCCO1)c1ccc(Cl)cc1`, “inactive”.
With `OCCCCCCCl`, the result was inactive.
Still for that read-out and setting: the result for `CCCCCC(=O)OCC` reads “inactive”; that for `CN=C(NC#N)NCCSCc1csc(N=C(N)N)n1`, “inactive”; that for `CCCCCCCCOC(C)=O`, “inactive”.
Still for that read-out and setting: with `C=CCOC(=O)c1ccc(C(=O)OCC=C)c(C(=O)OCC=C)c1` the entry was “inactive”; with `CC(C)COC(=O)/C=C/c1ccccc1`, “inactive”.
Regarding `CCN(CCO)c1cccc(C)c1`, the outcome was inactive.
Consider `C[N+](C)(C)CC(O)CCl` (configuration not stated), for which the compound was called inactive.
In the case of `CCCCCCCCCCCCC`, the compound was classed as inactive.
Regarding `Nc1ccc(S(=O)(=O)Nc2ccccn2)cc1`, the outcome was inactive.
Regarding `CCC1COC(=O)O1` (configuration not stated), the compound was called inactive.
Turning to `CCCCCCCCCCC`, the result was inactive.
On the same count and under the same terms, the result for `CC1CCC(C(C)(C)S)C(=O)C1` (configuration not stated) reads “inactive”.
As for `CC1=CC[C@H](CC=O)C1(C)C`, the outcome was inactive.
On to `CCCCOC(=O)[C@@H](C)Oc1ccc(Oc2ccc(C(F)(F)F)cn2)cc1`, for which the compound was classed as inactive.
The same measure, in the same setting: with `CCC(O)C(C)(C)C` (configuration not stated) the entry was “inactive”.
With `O=C(Oc1ccccc1C(=O)O)c1ccccc1O`, the outcome was inactive.
As for `CCOC(=O)CC#N`, the call was inactive.
In the case of `C=CCOCC(CO)(COCC=C)COCC=C`, the result was inactive.
The same measure, in the same setting: the result for `NC(=O)NC(=O)Cc1ccccc1` reads “inactive”; that for `O=C1CC[C@H](C(=O)N2CCCCC2)N1`, “inactive”.
Same read-out and setting: the result for `COc1ccc(NS(=O)(=O)c2ccc(N)cc2)nn1` reads “inactive”.
In the case of `COC(OC)C(C)c1ccccc1` (configuration not stated), the result was inactive.
Same read-out and setting: the result for `CC(=O)c1ccc2c(c1)CCCC2` reads “inactive”; that for `O=CN1CCOCC1`, “inactive”; that for `CN[C@@H]1[C@H](O)[C@H](NC)[C@H]2O[C@@]3(O)C(=O)C[C@@H](C)O[C@H]3O[C@@H]2[C@H]1O`, “inactive”.
Regarding `COC(/C=C(\C)CCC=C(C)C)OC`, the compound was called inactive.
Same read-out and setting: the result for `C[C@H](CCC(=O)O)[C@H]1CC[C@H]2[C@@H]3[C@H](O)C[C@@H]4C[C@H](O)CC[C@]4(C)[C@H]3C[C@H](O)[C@]12C` reads “inactive”.
Consider `CCc1nccnc1C`, for which the call was inactive.
The same measure, in the same setting: the result for `CCN(Cc1cccc(S(=O)(=O)O)c1)c1ccccc1` reads “inactive”.

The nature of the next assay: qHTS assay to identify small molecule agonists of the TGF-beta/Smad signaling pathway - cell viability counter screen (AID 1346829). Also: top concentration of the series differs between compounds; nearly all actives have a fitted effect of over 45% in size. As to conditions: SBE-bla HEK293T viability, CellTiter-Glo luminescence, 5 h; series mostly up to 76.8 µM. An outline of the steps: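 SBE-bla HEK 293T cells plated overnight, compound exposure 5 hr at 37 C. Viability read in the same wells by CellTiter-Glo luminescence after 30 min at room temperature, following the beta-lactamase read.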
`CCCCCCCC/C=C\CCCCCCCC(=O)OC[C@@H](O)[C@H]1OC[C@H](O)[C@H]1O`: the call was inactive.
Consider `Nc1nc(=O)n([C@@H]2O[C@H](CO)[C@@H](O)[C@@H]2F)cc1I`, for which the compound was called inactive.
The same measure, in the same setting: the result for `CC(C)CCC(=O)CCC(C)C` reads “inactive”; that for `CC(C)C(=O)c1ccccc1`, “inactive”.
On the same count and under the same terms, the result for `FC(F)(F)/C(=N\OCC1OCCO1)c1ccc(Cl)cc1` reads “inactive”; that for `OCCCCCCCl`, “inactive”.
In the case of `CCCCCC(=O)OCC`, the compound was called inactive.
With `CCCCCCCCOC(C)=O`, the call was inactive.
Still for that read-out and setting: with `C=CCOC(=O)c1ccc(C(=O)OCC=C)c(C(=O)OCC=C)c1` the entry was “inactive”; with `CC(C)COC(=O)/C=C/c1ccccc1`, “inactive”.
Turning to `CCN(CCO)c1cccc(C)c1`, the outcome was inactive.
Consider `C[N+](C)(C)CC(O)CCl` (configuration not stated), for which the compound was classed as inactive.
Same read-out and setting: with `CCCCCCCCCCCCC` the entry was “inactive”; with `Nc1ccc(S(=O)(=O)Nc2ccccn2)cc1`, “inactive”.
The same measure, in the same setting: with `CCC1COC(=O)O1` (configuration not stated) the entry was “inactive”; with `CC1CCC(C(C)(C)S)C(=O)C1` (configuration not stated), “inactive”; with `CC1=CC[C@H](CC=O)C1(C)C`, “inactive”.
For `CCCCOC(=O)[C@@H](C)Oc1ccc(Oc2ccc(C(F)(F)F)cn2)cc1`, the compound was called inactive.
Still for that read-out and setting: with `CCC(O)C(C)(C)C` (configuration not stated) the entry was “inactive”.
Consider `O=C(Oc1ccccc1C(=O)O)c1ccccc1O`, for which the compound was called inactive.
On the same count and under the same terms, with `CCOC(=O)CC#N` the entry was “inactive”; with `C=CCOCC(CO)(COCC=C)COCC=C`, “inactive”.
Consider `NC(=O)NC(=O)Cc1ccccc1`, for which the result was inactive.
Turning to `O=C1CC[C@H](C(=O)N2CCCCC2)N1`, the call was inactive.
The same measure, in the same setting: the result for `COc1ccc(NS(=O)(=O)c2ccc(N)cc2)nn1` reads “inactive”; that for `COC(OC)C(C)c1ccccc1` (configuration not stated), “inactive”.
On the same count and under the same terms, with `CC(=O)c1ccc2c(c1)CCCC2` the entry was “inactive”.
On the same count and under the same terms, the result for `O=CN1CCOCC1` reads “inactive”; that for `COC(/C=C(\C)CCC=C(C)C)OC`, “inactive”.
Consider `C[C@H](CCC(=O)O)[C@H]1CC[C@H]2[C@@H]3[C@H](O)C[C@@H]4C[C@H](O)CC[C@]4(C)[C@H]3C[C@H](O)[C@]12C`, for which the result was inactive.
Regarding `CCc1nccnc1C`, the compound was called inactive.
The same measure, in the same setting: the result for `CCN(Cc1cccc(S(=O)(=O)O)c1)c1ccccc1` reads “inactive”.

A short description of a further assay: qHTS assay to identify small molecule agonists of the TGF-beta/Smad signaling pathway (AID 1346859; active = well fitted activation curve with a large enough effect in the signal ratio in the repeat runs, not every such curve was filed as active; the % refers to the signal ratio). As to conditions: SBE-bla HEK293T, TGF-beta/Smad beta-lactamase reporter, 5 h; series mostly up to 76.8 µM. An outline of the steps:
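Read-out: fluorescence at 460 and 530 nm (405 nm excitation) after a 2 hr room-temperature incubation with beta-lactamase FRET substrate. SBE-bla HEK 293T cells had been treated with test compounds for 5 hr at 37 C.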
Regarding `OC[C@@H](O)[C@H](O)[C@@H](O)[C@@H](O)CO`, the compound was classed as inactive.
Same read-out and setting: the result for `CCCCCCCC/C=C\CCCCCCCC(=O)OC[C@@H](O)[C@H]1OC[C@H](O)[C@H]1O` reads “inactive”; that for `O=C(O)CCNC(=O)c1ccccc1`, “inactive”.
The same measure, in the same setting: the result for `Nc1nc(=O)n([C@@H]2O[C@H](CO)[C@@H](O)[C@@H]2F)cc1I` reads “inactive”; that for `CC(C)CCC(=O)CCC(C)C`, “inactive”; that for `CCOC(=O)C(=O)c1csc(NC=O)n1`, “inactive”.
For the compound `CC(C)C(=O)c1ccccc1`, the call was inactive.
Take `FC(F)(F)/C(=N\OCC1OCCO1)c1ccc(Cl)cc1`: the outcome was inactive.
On the same count and under the same terms, with `OCCCCCCCl` the entry was “inactive”; with `CCCCCC(=O)OCC`, “inactive”.
Same read-out and setting: with `CN=C(NC#N)NCCSCc1csc(N=C(N)N)n1` the entry was “inactive”; with `CCCCCCCCOC(C)=O`, “inactive”; with `C=CCOC(=O)c1ccc(C(=O)OCC=C)c(C(=O)OCC=C)c1`, “inactive”.
Still for that read-out and setting: with `CC(C)COC(=O)/C=C/c1ccccc1` the entry was “inactive”; with `CCN(CCO)c1cccc(C)c1`, “inactive”; with `C[N+](C)(C)CC(O)CCl` (configuration not stated), “inactive”.
Consider `CCCCCCCCCCCCC`, for which the compound was classed as inactive.
Turning to `Nc1ccc(S(=O)(=O)Nc2ccccn2)cc1`, the compound was classed as inactive.
Same read-out and setting: with `CCC1COC(=O)O1` (configuration not stated) the entry was “inactive”; with `CCCCCCCCCCC`, “inactive”.
For the compound `CC1CCC(C(C)(C)S)C(=O)C1` (configuration not stated), the compound was called inactive.
Still for that read-out and setting: the result for `CC1=CC[C@H](CC=O)C1(C)C` reads “inactive”; that for `CCCCOC(=O)[C@@H](C)Oc1ccc(Oc2ccc(C(F)(F)F)cn2)cc1`, “inactive”; that for `CCC(O)C(C)(C)C` (configuration not stated), “inactive”.
On the same count and under the same terms, the result for `O=C(Oc1ccccc1C(=O)O)c1ccccc1O` reads “inactive”; that for `CCOC(=O)CC#N`, “inactive”.
Consider `C=CCOCC(CO)(COCC=C)COCC=C`, for which the outcome was inactive.
As for `NC(=O)NC(=O)Cc1ccccc1`, the compound was called inactive.
As for `O=C1CC[C@H](C(=O)N2CCCCC2)N1`, the result was inactive.
As for `COc1ccc(NS(=O)(=O)c2ccc(N)cc2)nn1`, the call was inactive.
The same measure, in the same setting: with `COC(OC)C(C)c1ccccc1` (configuration not stated) the entry was “inactive”.
On the same count and under the same terms, with `CC(=O)c1ccc2c(c1)CCCC2` the entry was “inactive”.
For the compound `O=CN1CCOCC1`, the result was inactive.
On the same count and under the same terms, with `CN[C@@H]1[C@H](O)[C@H](NC)[C@H]2O[C@@]3(O)C(=O)C[C@@H](C)O[C@H]3O[C@@H]2[C@H]1O` the entry was “inactive”; with `COC(/C=C(\C)CCC=C(C)C)OC`, “inactive”.
Same read-out and setting: with `C[C@H](CCC(=O)O)[C@H]1CC[C@H]2[C@@H]3[C@H](O)C[C@@H]4C[C@H](O)CC[C@]4(C)[C@H]3C[C@H](O)[C@]12C` the entry was “inactive”; with `CCc1nccnc1C`, “inactive”.
The same measure, in the same setting: the result for `CCN(Cc1cccc(S(=O)(=O)O)c1)c1ccccc1` reads “inactive”.
